The subject of assay [1] is DLD1. The assay can be described thus: cell viability (CellTiter-Glo) relative to plate median (fraction of plate median); higher = more viable cells. The following applies: 5 µM; treatment time 24 h; reporter: 7TFP. The gist of the method:
(§1)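 Colorectal cancer lines with stably integrated lentiviral TCF/Wnt firefly luciferase reporters received library compounds at a final 5 µM, 24 h after seeding into 384-well plates, for a 24 h exposure. Reported figures are plate-median-normalised firefly luciferase or CellTiterGlo luminescence per well. They average two independent replicates.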
(In ATP-based viability assays light output follows the ATP content of the culture.)

The test system of another assay is HCT116. The description is as above. Conditions: 5 µM; treatment time 24 h; reporter: TCF4/Wnt. The gist of the method:
as §1

Assay [2] concerns SW480. Described as above. The following applies: 5 µM; treatment time 24 h; reporter: 7TFP. Summed up: as §1
The subject of assay [3] is DLD1. The assay can be described thus: TCF/Wnt firefly luciferase reporter signal relative to plate median (fraction of plate median); higher = higher Wnt reporter signal. Conditions: 5 µM; treatment time 24 h; reporter: 7TFP. The gist of the method:
as §1
A general note: A reporter such as luciferase makes a cellular process visible.

For assay [4], the system named is SW480. The assay is described as above. The following applies: 5 µM; treatment time 24 h; reporter: 7TFP. Summed up:
as §1

± gives the standard deviation of the averaged measurements.

Turning to `CC[C@@]1(O)C(=O)OCc2c1cc1n(c2=O)Cc2cc3ccccc3nc2-1`, the cell viability with DLD1 [1] stood at 0.91 ± 0.094; with HCT116, 0.292 ± 0.067; in the assay on SW480 [2], 0.925 ± 0.041. For the same compound, the “TCF/Wnt firefly luciferase reporter signal” value with DLD1 [3] was 1.01 ± 0.12; with SW480 [4], 0.911 ± 0.016.
For the compound `CC(=O)O[C@H]1C(=O)[C@@]2(C)[C@H]([C@H](OC(=O)c3ccccc3)[C@]3(O)C[C@H](O)C(C)=C1C3(C)C)[C@]1(OC(C)=O)CO[C@@H]1C[C@@H]2O`, the cell viability came to 0.951 ± 0.013 with DLD1 [1], 1.04 ± 0.021 in the assay on HCT116 and 0.9845 ± 0.0078 in the assay with SW480 [2]. Further, the “TCF/Wnt firefly luciferase reporter signal” value with DLD1 [3] stood at 0.95 ± 0.028; in the assay with SW480 [4], 0.887 ± 0.076.
On to `CNC(=O)Oc1ccccc1OC(C)C`, for which the cell viability in the assay with DLD1 [1] was 0.98 ± 0.0071; in the assay on HCT116, 0.983 ± 0.0042; with SW480 [2], 0.986 ± 0.014. Further, the “TCF/Wnt firefly luciferase reporter signal” value with DLD1 [3] is 0.913 ± 0.19; in the assay on SW480 [4], 1.01 ± 0.016.
For `NNCc1ccccc1`, the cell viability in the assay on DLD1 [1] is 1.08 ± 0.12; in the assay on HCT116, 1.1 ± 0.13; with SW480 [2] it was 1.06 ± 0.028. Also, the “TCF/Wnt firefly luciferase reporter signal” value came out at 1.07 ± 0.057 with DLD1 [3] and 1.03 ± 0.093 in the assay on SW480 [4].
As for `C[C@@H]1CC[C@@]2(OC1)O[C@H]1[C@@H](O)[C@H]3[C@@H]4CC[C@H]5C[C@@H](O[C@@H]6O[C@H](CO)[C@H](O[C@@H]7O[C@H](CO)[C@@H](O)[C@H](O[C@@H]8OC[C@@H](O)[C@H](O)[C@H]8O)[C@H]7O[C@@H]7O[C@H](CO)[C@H](O)[C@H](O[C@@H]8O[C@H](CO)[C@@H](O)[C@H](O)[C@H]8O)[C@H]7O)[C@H](O)[C@H]6O)[C@H](O)C[C@]5(C)[C@H]4CC[C@]3(C)[C@H]1[C@@H]2C`, the values for the cell viability with DLD1 [1], in the assay with HCT116 and with SW480 [2] were 1.02 ± 0.11, 1.065 ± 0.0071 and 1.035 ± 0.0071, respectively. Besides, the results for the “TCF/Wnt firefly luciferase reporter signal” value with DLD1 [3] and in the assay with SW480 [4] were 0.986 ± 0.09 and 1.095 ± 0.0071, respectively.
The corresponding values for `CN1[C@@H]2CC[C@H]1C[C@@H](OC(c1ccccc1)c1ccccc1N)C2` (stereo not given in full) are 0.982 ± 0.096, 0.954 ± 0.0085, 1.03 ± 0.028, 0.999 ± 0.16 and 0.8705 ± 0.0035.
The corresponding values for `CCC1(C2=NCCN2)Cc2ccccc2O1` (stereo not given) are 0.9965 ± 0.005, 1.04 ± 0.021, 1.02 ± 0.09, 1.015 ± 0.0071 and 1.04 ± 0.035.
For `CCC(=O)O[C@H]1CC[C@H]2[C@@H]3CCC4=CC(=O)CC[C@]4(C)[C@H]3CC[C@]12C`, the cell viability is 1.02 ± 0.045 with DLD1 [1], 0.894 ± 0.06 in the assay on HCT116 and 1 ± 0.012 with SW480 [2]. For the same compound, the “TCF/Wnt firefly luciferase reporter signal” value in the assay on DLD1 [3] came out at 0.994 ± 0.17; with SW480 [4] it was 0.99 ± 0.013.
The corresponding values for `N#C/C(=C\c1ccc(O)cc1)C(=O)O` [alpha-CYANO-4-HYDROXYCINNAMIC ACID] are 1.01 ± 0.014, 1.04 ± 0.058, 0.9385 ± 0.0078, 0.996 ± 0.034 and 0.913 ± 0.033.
Taken in the same sequence, the figures for `C#C[C@]1(O)CC[C@H]2[C@@H]3CCC4=CC(=O)CC[C@]4(C)[C@H]3CC[C@@]21C` were 1.02 ± 0.042, 1.06 ± 0.021, 0.962 ± 0.048, 1.05 ± 0.064 and 1.05 ± 0.076.
Taken in the same sequence, the figures for `CC1(C)C(=O)C=C[C@@]2(C)C1=C(O)C(=O)[C@]1(C)[C@@H]2CC[C@@]2(C)[C@H](c3ccoc3)C[C@H]3O[C@]321` were 0.925 ± 0.029, 1.13 ± 0.057, 0.91 ± 0.034, 0.986 ± 0.062 and 1.02 ± 0.055.
In the case of `CN1C[C@H](CNC(=O)OCc2ccccc2)C[C@@H]2c3cccc4c3c(cn4C)C[C@H]21`, the cell viability is 1.03 ± 0.049 in the assay on DLD1 [1], 1.03 ± 0.069 in the assay on HCT116 and 1.09 ± 0.057 in the assay with SW480 [2]. The “TCF/Wnt firefly luciferase reporter signal” value with DLD1 [3] was 0.986 ± 0.049; with SW480 [4], 1.01 ± 0.052.
Taken in the same sequence, the figures for `C[C@]12CC[C@H](O)C[C@@H]1CC[C@@H]1[C@@H]2CC[C@]2(C)C(=O)CC[C@@H]12` were 0.956 ± 0.038, 0.9945 ± 0.0078, 1.01 ± 0.11, 1.075 ± 0.0071 and 1.01 ± 0.033.
Taken in the same sequence, the figures for `CO[C@]12C[C@@H](COC(=O)c3cncc(Br)c3)CN(C)[C@@H]1Cc1cn(C)c3cccc2c13` were 0.999 ± 0.16, 0.976 ± 0.033, 0.999 ± 0.03, 0.968 ± 0.1 and 1 ± 0.04.
For the compound `COC(=O)C1=CCCN(C)C1`, the cell viability came out at 0.991 ± 0.13 in the assay with DLD1 [1], 1.07 ± 0.042 in the assay with HCT116 and 1.1 ± 0.099 with SW480 [2]. The results for the “TCF/Wnt firefly luciferase reporter signal” value with DLD1 [3] and in the assay on SW480 [4] were 1.07 ± 0.11 and 1.05 ± 0.064, respectively.
As for `CC1(C)C2CC(=O)[C@]3(C)C(CC[C@@]4(C)[C@H](c5ccoc5)OC(=O)C5OC543)[C@@]2(C)[C@@H](O)C[C@H]1O` (stereo not given in full), the cell viability with DLD1 [1] was 0.996 ± 0.048; in the assay on HCT116, 1.04 ± 0.057; in the assay with SW480 [2] it was 0.995 ± 0.05. Moreover, the “TCF/Wnt firefly luciferase reporter signal” value turned out to be 1.01 ± 0.098 in the assay with DLD1 [3] and 1.02 ± 0.054 in the assay on SW480 [4].
On to `C=C[C@H]1CN2CC[C@H]1C[C@H]2[C@H](OC(=O)OCC)c1ccnc2ccc(OC)cc12`, for which the cell viability in the assay with DLD1 [1] was 1.01 ± 0.06; in the assay on HCT116, 0.911 ± 0.063; with SW480 [2] it was 0.995 ± 0.035. The “TCF/Wnt firefly luciferase reporter signal” value in the assay on DLD1 [3] came out at 0.956 ± 0.013; with SW480 [4] it was 0.98 ± 0.1.
The corresponding values for `O=c1cccc2n1C[C@@H]1CNC[C@H]2C1` are 0.978 ± 0.045, 0.981 ± 0.015, 1.005 ± 0.0071, 0.84 ± 0.15 and 0.907 ± 0.044.
The corresponding values for `COc1cc2c(cc1OC)[C@@H]1C(=O)c3ccc(OC)c(CC=C(C)C)c3O[C@@H]1CO2` are 0.943 ± 0.11, 0.849 ± 0.042, 0.992 ± 0.011, 0.848 ± 0.069 and 0.947 ± 0.13.
Taken in the same sequence, the figures for `CNC(Cc1c[nH]c2ccccc12)C(=O)O` (stereo not given) were 1.06 ± 0.11, 0.975 ± 0.0057, 1 ± 0.011, 1.03 ± 0.13 and 0.98 ± 0.13.
As to `CC[N+]1(C)CCCC(OC(=O)C(O)(c2ccccc2)c2ccccc2)C1` (stereo not given), the figures for the cell viability in the assay with DLD1 [1], with HCT116 and with SW480 [2] were 0.945 ± 0.0014, 0.949 ± 0.087 and 0.933 ± 0.091, respectively. Besides, the “TCF/Wnt firefly luciferase reporter signal” value with DLD1 [3] amounted to 0.857 ± 0.0071; with SW480 [4], 0.958 ± 0.06.
The corresponding values for `CNc1ccc(C(=O)CC(O)CCC(C)C2OC(=O)CC(O)CC(=O)CC(O)CC(O)CC(O)CC(O)CC3(O)CC(O)C(C(=O)OC)C(CC(O[C@@H]4O[C@H](C)[C@@H](O)[C@H](N)[C@@H]4O)/C=C/C=C/C=C/C=C/C=C/C=C/C=C/C2C)O3)cc1.COC(=O)C1C(O)CC2(O)CC(O)CC(O)CC(O)CC(O)CC(=O)CC(O)CC(=O)OC(C(C)CCC(O)CC(=O)c3ccc(N)cc3)C(C)/C=C/C=C/C=C/C=C/C=C/C=C/C=C/C(O[C@@H]3O[C@H](C)[C@@H](O)[C@H](N)[C@@H]3O)CC1O2` (stereo not given in full) are 0.932 ± 0.096, 0.959 ± 0.011, 0.962 ± 0.0085, 0.85 ± 0.088 and 0.908 ± 0.023.
On to `C[C@H]1O[C@H](O[C@H]2[C@H](O)[C@@H](O)[C@@H](O)[C@H](O)[C@@H]2O)[C@@H](N)C[C@@H]1NC(=N)C(=O)O`, for which the figures for the cell viability in the assay with DLD1 [1], in the assay with HCT116 and with SW480 [2] were 0.989 ± 0.086, 1.06 ± 0.035 and 1.035 ± 0.0071, respectively. Also, the “TCF/Wnt firefly luciferase reporter signal” value in the assay on DLD1 [3] came out at 1.03 ± 0.028; with SW480 [4], 0.949 ± 0.086.
Turning to `O=C1C=C2C(=CCOC2O)O1` (stereo not given), the cell viability in the assay on DLD1 [1] was determined as 0.883 ± 0.19; in the assay on HCT116 it was 0.606 ± 0.2; in the assay on SW480 [2], 0.9575 ± 0.0064. The “TCF/Wnt firefly luciferase reporter signal” value in the assay with DLD1 [3] is 0.993 ± 0.18; in the assay with SW480 [4] it was 0.499 ± 0.025.
Turning to `CSc1nc(NC(C)C)nc(NC(C)C)n1`, the cell viability in the assay on DLD1 [1] was determined as 0.9725 ± 0.0035; in the assay with HCT116, 0.92 ± 0.11; in the assay with SW480 [2] it was 1 ± 0.014. Further, the “TCF/Wnt firefly luciferase reporter signal” value in the assay with DLD1 [3] was 1.06; with SW480 [4], 1.07 ± 0.014.
The corresponding values for `COc1cc2c(cc1O)C[C@H]1c3c(cc(O)c(OC)c3-2)CCN1C` are 1.02 ± 0.095, 1.06 ± 0.086, 1.12 ± 0.13, 0.882 ± 0.033 and 1.01 ± 0.17.
As to `O=[N+]([O-])c1cc(O)c(O)c([N+](=O)[O-])c1`, the cell viability worked out at 0.891 ± 0.081 with DLD1 [1], 0.942 ± 0.096 in the assay with HCT116 and 1.03 ± 0.073 in the assay with SW480 [2]. Moreover, the “TCF/Wnt firefly luciferase reporter signal” value came out at 0.831 ± 0.27 with DLD1 [3] and 0.852 ± 0.044 with SW480 [4].

Source of the values: the supplement of paper PMC6522484.
